Gli-Sufu block: Gli-Sufu pathway antagonists, primary screen, luciferase luminescence, Sufu-KO-LIGHT cells, uHTS. Sufu-KO-LIGHT fibroblasts, Gli luciferase reporter luminescence. inhibition, % at 5 µM. hit rate 0.74% among 340,000;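 active = inhibition above about 55%, limit read from the data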
Mdm2-MdmX inh: inhibitors of human Mdm2-MdmX association, primary screen, cell-based, luminescence, split luciferase, SaOS-2, uHTS. SaOS-2 split-luciferase Mdm2/MdmX complementation. Protein Mdm4 (Homo sapiens) + E3 ubiquitin-protein ligase Mdm2 (Homo sapiens), …. inhibition, % at 8 µM. hit rate 3% among 330,000;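 active = inhibition of at least 50% at 8 µM in the primary screen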
Beta apoptosis: inhibitors of cytokine-induced beta cell apoptosis, primary screen, luminescence; protection from apoptosis, % (no concentration beside the values); hit rate 0.8% among 300,000; INS-1E cytokine-induced death, ATP luminescence, 48 h; percent of positive-control rescue, neutral wells zero; AID 435005, 2010;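 active = Every replicate reaches about 75%, or at least half do and their mean reaches it too, limit read from the data; inconclusive = At least half of replicates reach the limit but their mean does not; inactive = Under half of replicates reach the limit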;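 note: higher means more ATP so stronger rescue from cytokine killing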
Jurkat NFkB inh: inhibitors of induced NF-kB luciferase reporter, primary screen, TCR NF-kB activation inhibitor project, cell-based, luminescence, uHTS. Jurkat, PMA/ionomycin-induced NF-kB luciferase reporter. inhibition, % at 4 µM. hit rate 0.53% among 330,000. AID 435003, 2010; in the data active = inhibition above about 50%
CSC inhib: cancer stem cell viability inhibitors, primary screen, luminescence; cancer stem cell-like cells viability; inhibition, % at 7.5 µM; hit rate 1.1% among 300,000; AID 2717, 2010; in the data active = inhibition above about 75%; inconclusive = no clear call, values can overlap the other calls; tested in HMLE shEcad cells
697 NFkB inh: inhibitors of PMA/ionomycin-induced NF-kB reporter, 697 cells, primary screen, B-cell NF-kB inhibitor project, cell-based, luminescence, uHTS; inhibition, % at 4 µM; hit rate 0.33% among 330,000; AID 435022, 2010; 697 B-cell NF-kB luciferase reporter, 16 h; in the data active = inhibition above about 35%
Jurkat NFkB conf: PMA/ionomycin-induced NF-kB reporter inhibitors, Jurkat retest, confirmation, T-cell NF-kB inhibitor project, cell-based, luminescence, single concentration | shares compounds with Jurkat NFkB inh | Jurkat NF-kB luciferase, 16 h | inhibition, % at 4 µM | hit rate 27% among 2,700;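 active = inhibition reaching about 45% at 4 µM in either replicate, limit read from the data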
697 NFkB conf: PMA/ionomycin-induced NF-kB reporter inhibitors, 697 retest, confirmation, B-cell NF-kB inhibitor project, cell-based, luminescence, single concentration. shares compounds with 697 NFkB inh. 697 B-cell NF-kB luciferase, 16 h. inhibition, % at 4 µM. hit rate 35% among 2,000; in the data active = inhibition mostly above about 28%, no sharp cut-off; inactive = mostly below about 22%
Mdm2-MdmX conf: Mdm2-MdmX complex disruptors, retested hits, confirmation, luminescence, single concentration; shares compounds with Mdm2-MdmX inh; hit rate 55% among 10,000; Mdm2-MdmX binding, luminescent assay; AID 489028, 2010; inhibition, % at 8 µM; in the data active = inhibition above about 40%
FLuc counter: full-length luciferase signal inhibition, confirmation, counter-screen for Mdm2/MdmX interaction inhibitor project, cell-based, single concentration, SaOS-2 | shares compounds with Mdm2-MdmX inh | hit rate 77% among 6,200 | AID 504607, 2011 | SaOS-2 full-length luciferase counterscreen, luminescence | inhibition, % at 8 µM;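 active = mean inhibition at 8 µM reaching about 37%, which flags the compound as non-specific, limit read from the data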;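 note: p53-null SaOS-2 cells with luciferase driven by a doxycycline-inducible promoter; compound on cells about two nights before reading with doxycycline added after day one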
Large screens that a line does not name were inactive (follow-up assays come after a bar, where shown). Compounds with a hit are over-represented: about 4.5% of the library has one in this group of screens.

CCN1C=CC(=C2C(=O)c3ccccc3C2=O)C=C1	Gli-Sufu block 59, Mdm2-MdmX inh 72, Jurkat NFkB inh 54 | Jurkat NFkB conf 45 | Mdm2-MdmX conf 78 | FLuc counter 37
Cc1ccc2oc(/N=C(\N)NC(=O)C(C)(C)C)nc2c1	Gli-Sufu block 74.9, Mdm2-MdmX inh 87.2, Jurkat NFkB inh 60.2 | Jurkat NFkB conf 86.6 | Mdm2-MdmX conf 94.0 | FLuc counter inactive
COc1ccc(C(=O)N/N=C(\C)c2ccccn2)cc1OC	Gli-Sufu block 94.6, Mdm2-MdmX inh 98.5, Beta apoptosis 98.4, Jurkat NFkB inh 96.3, CSC inhib 91.1 | Jurkat NFkB conf inactive | Mdm2-MdmX conf inactive
CC(C)(C)CC(=O)Nc1nnc(C(F)(F)F)s1	none
O=C(NCc1cccs1)C1CCN(c2ccc(S(=O)(=O)N3CCOCC3)cc2Cl)CC1	Mdm2-MdmX inh 62.9, Jurkat NFkB inh 75.9 | Jurkat NFkB conf 53.9 | Mdm2-MdmX conf 42.8 | FLuc counter 91.0
CCN1/C(=C/c2ccc3cc(C)ccc3[n+]2CC)Sc2cc(C)c(C)cc21	Gli-Sufu block 91, Mdm2-MdmX inh 81, Jurkat NFkB inh 93, 697 NFkB inh 65 (no result: Beta apoptosis, CSC inhib) | Jurkat NFkB conf 74 | 697 NFkB conf 80 | Mdm2-MdmX conf 85 | FLuc counter 39
C#CC(=O)N(c1cc(OC)ccc1OC)C(C(=O)NC1CCCC1)c1cccs1 (centres undefined)	Gli-Sufu block 85.7, Mdm2-MdmX inh 100.3, Jurkat NFkB inh 95.4, 697 NFkB inh 98.5 | Jurkat NFkB conf 85.0 | 697 NFkB conf 105.4 | Mdm2-MdmX conf 100.1 | FLuc counter 52.1
Cc1ccc(NC(=O)c2ccc(COc3ccccc3)o2)nc1	none (no result: Beta apoptosis)
CCC(=O)Nc1cccc(C(=O)c2ccc(C)c(C)c2)c1	none
CCC(C)NC(=O)c1ccc(Cl)c(S(=O)(=O)Nc2ccccc2N2CCOCC2)c1 (centres undefined)	none
Cc1ccc(NC(=S)N(CCN2CCCCC2)Cc2ccco2)cc1Cl	none
O=C1C=CCC(/C=C/c2ccccc2)O1 (centres undefined)	Mdm2-MdmX inh 60.7, Jurkat NFkB inh 100.1 | Jurkat NFkB conf 95.9 | Mdm2-MdmX conf 47.6 | FLuc counter inactive
COc1cc(Nc2ccc(S(N)(=O)=O)cc2)c([N+](=O)[O-])nc1[N+](=O)[O-]	none
O=C(Nc1nc2ccccc2n1Cc1ccc(Cl)cc1)c1ccco1	none
CCCCNC(=S)N/N=C1\C(=O)c2cccc3cccc1c23	none
CC(C)(C)C(=O)Nc1ccc(NC(=O)c2ccco2)nc1	Gli-Sufu block 80, Mdm2-MdmX inh 90, Jurkat NFkB inh 78 | Jurkat NFkB conf 88 | Mdm2-MdmX conf 92 | FLuc counter 58
COc1ccccc1C1=NOC(COc2ccc3c(C)cc(=O)oc3c2)C1 (centres undefined)	Mdm2-MdmX inh 58.3, Jurkat NFkB inh 67.0, CSC inhib 79.1 | Jurkat NFkB conf inactive | Mdm2-MdmX conf 57.6 | FLuc counter 88.2
COc1ccc(NC(=O)Cn2nnc(-c3ccccc3NS(=O)(=O)c3ccc(OC)cc3)n2)cc1	Mdm2-MdmX inh 67, Jurkat NFkB inh 72 | Jurkat NFkB conf 64 | Mdm2-MdmX conf 55 | FLuc counter 83
Cc1ccc2nc(-c3ccc(NC(=O)CCN4C(=O)c5ccccc5C4=O)cc3)sc2c1	none | Jurkat NFkB conf inactive | 697 NFkB conf inactive
COc1cc(C2=NOC(C(=O)NCc3ccco3)C2)cc(OC)c1OC (centres undefined)	Mdm2-MdmX inh 64, Jurkat NFkB inh 66 | Jurkat NFkB conf inactive | Mdm2-MdmX conf 57 | FLuc counter 73
N=c1c2c(-c3ccccc3)c(-c3ccccc3)n(Cc3ccco3)c2ncn1CCCO	Mdm2-MdmX inh 60.7, Jurkat NFkB inh 56.2 | Jurkat NFkB conf inactive | Mdm2-MdmX conf inactive | FLuc counter 59.1
O=[N+]([O-])c1ccc(N=Nc2ncc[nH]2)cc1	Mdm2-MdmX inh 100.3, Jurkat NFkB inh 81.7, CSC inhib 80.8 | Jurkat NFkB conf inactive | Mdm2-MdmX conf 59.2 | FLuc counter 53.5
Nc1nc(C(=O)N2CCOCC2)nn1S(=O)(=O)c1ccc(Cl)cc1	none
CC(=O)c1ccc(NC(=O)NC2CCCCCCC2)cc1	none | Jurkat NFkB conf inactive
CC1=Nc2cc(C(=O)NCCCOC(C)C)ccc2Sc2ccc(C)cc21	Mdm2-MdmX inh 63, Jurkat NFkB inh 64 | Jurkat NFkB conf inactive | Mdm2-MdmX conf 52 | FLuc counter 81
N/C(=N\OC(=O)c1ccc(Cl)cc1Cl)c1ccccc1	none | Jurkat NFkB conf inactive | 697 NFkB conf inactive
CN(C(=O)OC(C)(C)C)c1ccc(-c2nc3ccccc3s2)cc1	Gli-Sufu block 90, Mdm2-MdmX inh 88, Jurkat NFkB inh 69, 697 NFkB inh 66 | Jurkat NFkB conf 90 | 697 NFkB conf 48 | Mdm2-MdmX conf 90 | FLuc counter inactive
Cc1ccc(NC(=O)C2=C(c3ccccc3)S(=O)(=O)CCS2(=O)=O)cc1	Mdm2-MdmX inh 95, Beta apoptosis inconclusive, Jurkat NFkB inh 63, CSC inhib 79 | Jurkat NFkB conf inactive | Mdm2-MdmX conf 95 | FLuc counter 52
O=C(c1ccc(CS(=O)c2ccccc2Cl)o1)N1CCN(c2ccccn2)CC1 (centres undefined)	Mdm2-MdmX inh 62.8, Jurkat NFkB inh 52.2 | Jurkat NFkB conf inactive | Mdm2-MdmX conf 56.0 | FLuc counter 45.3
Cc1ccc(CSc2nnc(-c3ccc4c(c3)OCO4)o2)cc1	none
CC(=O)c1cccc(NC(=O)CSc2nc3ccccc3c(=O)n2CCCN2CCOCC2)c1	none
Cn1ccnc1C(=O)c1cc(SCC(=O)NC2CC2)nc2ccccc12	none
